Measurements: PubChem BioAssay (NCI)
This is part of a sample that, as a whole, favours compounds with a hit. Of some 83,000 tested, about 20% had one in any assay.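 A percent growth of 40 corresponds to 60% growth inhibition; 0 means no net growth; -100 means all cells died. Active threshold: below 10.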 Activity calls are given as the source filed them.

Each molecule was assayed on CCRF-CEM leukemia (assay: NCI-60 one-dose screen, 48 h (100 = growth as untreated, 0 = no growth, -100 = all killed)). Conditions: 10 µM unless noted.
Method: Growth inhibition of the CCRF-CEM human tumor cell line is measured as a screen for anti-cancer activity. Cells are grown in 96 well plates and exposed to the test compound for 48 hours. Compounds are tested at a single concentration, which is 10^-5 M for most compounds. The reported endpoint is percent growth (GI% or GIPRCNT), where numbers from 0 - 100% represent growth inhibition, and numbers from -100% - 0 represent cell death. For example, a value of 40 represents 60% growth inhibition. A value of 0 means no net growth occurred over the course of the experiment. A value of -40 indicates 40% of cells at the beginning of the experiment died by the end of the experiment. A value of -100 means all cells are dead at the end of the experiment.
NCI-60 Human Tumor Cell Lines Screen was performed using the standard one-dose NCI protocol, which is described in more detail at https://dtp.cancer.gov/discovery_development/nci-60/default.htm.
Compounds with GIPRCNT values below 10 were considered active. Activity score was based on GIPRCNT using the following formula: […]
Score is 0 for GIPRCNT values of 100 or above, 50 for GIPRCNT values of 0, and 100 for GIPRCNT values of -100.

For `Cn1c(SCC(=O)Nc2ccc(-c3nc4ccc([N+](=O)[O-])cc4[nH]3)cc2)nc2ccccc2c1=O`, which growth is on record?
Its growth is 86.8% (inactive).

How did the growth turn out when `O=C(CN1C(=O)/C(=C/c2ccccc2)SC1=S)N1CCOCC1` was run?
Its growth is 88% (inactive).

With `CC(C)Sc1nc(Nc2ccc(S(N)(=O)=O)cc2)c(C#N)c(-c2ccc(F)cc2)n1` as the molecule, how does the growth read?
Its growth is 36.6% (inactive).

With `N#Cc1c(-c2ccc(F)cc2)nc2c(C#N)c(Nc3ccccc3)nn2c1N` as the molecule, how does the growth read?
The growth was 96.1% (inactive).

How did the growth turn out when `C=CCSc1ccc2c(c1)C(N1CCNCC1)=Nc1ccccc1O2` was run?
Its growth is 66.6% [8.25 µM] (inactive).

`CSCCC(C(=O)O)N1C(=O)/C(=C/c2ccc(O)c(O)c2)SC1=S` (stereo not given) was tested. Which growth did it give?
Its growth is 105% (inactive).

`C/C(=N\NC(N)=O)c1c(O)sc(=O)[nH]c1=O` was tested. Which growth did it give?
Its growth is 100% (inactive).

For `COc1ccccc1C(=O)CSc1nc(Nc2ccc(S(N)(=O)=O)cc2)c2ccccc2n1`, which growth is on record?
Its growth is 87.3% (inactive).

With `CN1CCN(Cc2ccc(NC(=O)c3cncc(C#Cc4cnc5ccc(N6CCSCC6)nn45)c3)cc2C(F)(F)F)CC1` as the molecule, how does the growth read?
Its growth is 3.28% (active).

Which growth does the source give for `Clc1ccc2oc3c(NCCCn4ccnc4)c4ccccc4nc3c2c1` here?
Its growth is 19.4% (inactive).

`NS(=O)(=O)c1cccc(Nc2nc(SCC(=O)c3ccc(Cl)cc3)nc3ccccc23)c1` was tested. Which growth did it give?
The growth was 85.7% (inactive).

How did the growth turn out when `N#Cc1c(-c2ccc(Cl)cc2)nc(SCc2ccccc2)nc1N1CCNCC1` was run?
The growth was 45.9% (inactive).

How did the growth turn out when `CS(=O)(=O)c1ccc(-c2nc3ccccn3c2C=Nc2ccc(Cl)cc2)cc1` was run?
The growth was 61.8% (inactive).

With `COC(=O)C(Cc1ccccc1)NS(=O)(=O)/N=C1\NC(=O)NC1=C(Cl)Cl` (stereo not given) as the molecule, how does the growth read?
The growth was 37.8% (inactive).

For `COc1ccc(N/N=C/c2c(-c3ccc(S(C)(=O)=O)cc3)nc3ccccn23)cc1`, which growth is on record?
Its growth is 32% (inactive).

`O=C(CSc1nnc(-c2ccc3nc(-c4ccc(Cl)cc4)[nH]c3c2)o1)Nc1ccc(C(=O)/C=C/c2ccc(Cl)cc2)cc1` was tested. Which growth did it give?
Its growth is 86.4% (inactive).

`COc1cc2nc(-c3ccc(C(F)(F)F)cc3)cc(OCCCNCC3CCCO3)c2cc1OC` (stereo not given) was tested. Which growth did it give?
Its growth is 28.6% (inactive).

How did the growth turn out when `N#Cc1nc(-c2ccccc2)oc1N1CCC(CO)C1` (stereo not given) was run?
The growth was 105% (inactive).

`O=C(CCCN1C(=O)/C(=C/c2ccccc2F)SC1=S)N1CCOCC1` was tested. Which growth did it give?
The growth was 71.6% (inactive).

With `COc1cc(/C=C/C(=O)c2cc(OC)c(OC)c(OC)c2)ccc1OCc1ccccc1` as the molecule, how does the growth read?
The growth was 4.39% (active).

With `Clc1ccc(-c2cn3cc(Cc4ccc(Cl)c(Cl)c4)sc3n2)cc1` as the molecule, how does the growth read?
Its growth is 79.7% (inactive).

`N=C1CC(=O)NN1C(=O)CSc1nc2sc3c(c2c(=O)n1-c1ccc(Cl)cc1)CCCC3` was tested. Which growth did it give?
The growth was 103% (inactive).

`CN(C)CCCNc1c2ccccc2nc2c1oc1ccc(Cl)cc12` was tested. Which growth did it give?
The growth was 24.1% (inactive).

For `CCN1C(=S)N(c2ccccc2)C2NC(=O)N(/N=C/C=C/c3ccccc3OC)C21` (stereo not given), which growth is on record?
The growth was 92.3% (inactive).

`O=C(NNc1nc2cc(F)ccc2n2c(CN3CC4(COC4)C3)ccc12)c1cnccn1` was tested. Which growth did it give?
Its growth is 4.02% (active).

With `COc1ccc(Cc2nn(CC(=O)N/N=C/c3ccc(Cl)cc3)c(=O)c3c(C)noc23)cc1` as the molecule, how does the growth read?
The growth was 74.8% (inactive).

How did the growth turn out when `CN(C)CCCNc1c2ccc(Cl)cc2nc2c1oc1ccc(Cl)cc12` was run?
The growth was 2.17% (active).

For `COc1cc(/C=C/C(=O)c2ccc(F)cc2)ccc1Oc1nc(NCCO)nc(N2CCOCC2)n1`, which growth is on record?
Its growth is 4.33% (active).

With `Clc1ccc(Cc2nnc3sc(-c4cccnc4)nn23)cc1` as the molecule, how does the growth read?
Its growth is 98.9% (inactive).

`O=C1/C(=C/C2=Cc3ccccc3OC2)SC(=S)N1c1ccc(F)cc1` was tested. Which growth did it give?
The growth was 109% (inactive).

`CN(C)CCCOc1c2ccc(Cl)cc2nc2c1oc1ccccc12` was tested. Which growth did it give?
Its growth is 0.191% (active).

`CC(=O)c1ccc(Nc2nc(SC(C)C)nc(-c3ccccc3)c2C#N)cc1` was tested. Which growth did it give?
The growth was 96.1% (inactive).

`COc1cc2cc(Oc3ccc(NC(=O)c4cccc(C(F)(F)F)c4)cc3)c(C)nc2cc1OCCN1CCCCC1` was tested. Which growth did it give?
The growth was 6.44% (active).

Which growth does the source give for `O=C1Nc2cc(Cl)ccc2/C1=C\c1ccc(OCc2ccc([N+](=O)[O-])cc2)cc1` here?
Its growth is 5.4% (active).

With `NS(=O)(=O)c1cccc(Nc2nc(SCC(=O)c3ccc([N+](=O)[O-])cc3)nc3ccccc23)c1` as the molecule, how does the growth read?
Its growth is 12% (inactive).

Which growth does the source give for `C#Cc1nc(C2=C(C)C(=N\O)/C(=N/O)C2)cs1` here?
The growth was 87.1% (inactive).

Which growth does the source give for `COc1cc(/C=C/C(=O)c2ccc(Cl)cc2)ccc1Oc1nc(NCCO)nc(N2CCOCC2)n1` here?
The growth was 78.4% (inactive).

With `O=c1[nH]c2ccccc2cc1CSc1ccccc1Nc1nccc(-c2ccc(C(F)(F)F)cc2)n1` as the molecule, how does the growth read?
Its growth is 87.4% (inactive).

Which growth does the source give for `O=C1[C@H]2Cc3c([nH]c4ccccc34)[C@@H](c3ccc(Br)cc3)N2C(=O)CN1C1CCN(Cc2ccccc2)CC1` here?
Its growth is 15.5% (inactive).

For `O=C1C2=C(C(=O)c3c(O)cccc31)C(c1ccco1)c1sc(=O)[nH]c1S2` (stereo not given), which growth is on record?
Its growth is 13% (inactive).
